Compound activity deposited in PubChem by Broad Institute.
These entries were drawn from the full list.
aSyn 5UTR act: Activators working through SNCA 5'UTR binding (MLPCN); alpha-synuclein 5'UTR reporter, activators screen; hit rate 7.1% among 300,000; activity score, % (tested at 7.5 µM), hits read low; AID 1814; in the data active = activity score below about -60%
An asterisk follows results filed as active.

O=c1oc(/C=C/c2ccccc2)nc2sc3c(c12)CCC3 was read as aSyn 5UTR act -212*.
`COc1ccc(/C=N/NC(=O)c2cccc(NC(=O)c3ccccc3Cl)c2)cc1` gave aSyn 5UTR act -99*.
For CCCC1CCC(c2nc(-c3cccnc3)no2)CC1 (stereo not given) the results were aSyn 5UTR act -166*.
Screening O=C(Nc1ccc(OCC(F)(F)C(F)F)c(C(F)(F)F)c1)c1ccccc1 returned aSyn 5UTR act -101*.
For CCC/C=N/Nc1nc2ccccc2s1 the results were aSyn 5UTR act -244*.
Screening COc1ccc(NC2CC(=O)N(C(C)C)C2=O)cc1 (stereo not given) returned aSyn 5UTR act -150*.
`Cc1ccccc1NC(=O)c1ccc(CSc2ncccn2)cc1` gave aSyn 5UTR act -83*.
For CCOC(=O)c1ccc(Nc2ncccc2[N+](=O)[O-])cc1 the results were aSyn 5UTR act -218*.
For CC(=O)NC(CC(=O)Nc1ccc2c(c1)OCCO2)c1ccccc1 (stereo not given) the results were aSyn 5UTR act -77*.
For Cc1ccc2nc3c(cc(C(N)=S)c(=N)n3CCCOC(C)C)c(=O)n2c1 the results were aSyn 5UTR act -64*.
For Cc1ccc2oc(-c3ccccc3)nc2c1 the results were aSyn 5UTR act -188*.
S=C(NCCc1cccc(Cl)c1)NC1CCCCC1 was read as aSyn 5UTR act -118*.
For O=[N+]([O-])/C(C(Cl)=C(Cl)Cl)=C(/Sc1ccccc1)N1CCCCC1 the results were aSyn 5UTR act -78*.
Screening COc1ccc(-c2nnc(N(C)C(=O)C3CCCO3)s2)cc1 (stereo not given) returned aSyn 5UTR act -87*.
For Cc1ccccc1NC(=O)c1ccc2ccccc2c1 the results were aSyn 5UTR act -150*.
For N#C/C(=C/c1ccc(OCc2ccccc2)cc1)C(=O)NC1CCCCC1 the results were aSyn 5UTR act -121*.
Screening C=CCn1c(O)c(N=NC(=S)Nc2ccc(OC)cc2)c2ccccc21 returned aSyn 5UTR act 84.
`COc1cc(C)ccc1OCCCOc1ccccc1Br` gave aSyn 5UTR act -149*.
Screening CCOc1cccc2sc(N(CCCN(C)C)C(=O)c3ccc(S(=O)(=O)N(C)Cc4ccccc4)cc3)nc12 returned aSyn 5UTR act 56.
COC(=O)c1ccc(Nc2nc3ccc(C)cc3n3cnnc23)cc1 was read as aSyn 5UTR act -98*.
`Fc1cccc(Cl)c1CSc1ccc(-c2cccnc2)nn1` gave aSyn 5UTR act -80*.
C=CCNc1nc(-c2cc3ccccc3o2)cs1 was read as aSyn 5UTR act -73*.
Cc1cccc(C(=O)Oc2ccc(/C=N/O)cc2)c1 was read as aSyn 5UTR act -72*.
For COc1ccc(O)c(/C=N/NC(=O)c2ccc(OCc3cccc(Br)c3)cc2)c1 the results were aSyn 5UTR act 82.
`NC(=O)CC1C(=O)N(c2ccccc2)C(=S)N1NC(=O)c1ccccc1` (stereo not given) gave aSyn 5UTR act -73*.
For O=C(Nc1cccc(C(=O)Nc2ccc(Br)cc2)c1)c1ccccc1 the results were aSyn 5UTR act -111*.
Screening c1ccc2c(c1)CCN(c1nc3ccccc3n3cnnc13)C2 returned aSyn 5UTR act -122*.
`COc1cccc(NC(=O)C(=O)NCc2ccncc2)c1` gave aSyn 5UTR act -100*.
Screening c1ccc2oc(CCc3nc4ccccc4o3)nc2c1 returned aSyn 5UTR act -99*.
Screening O=C(Nc1ccccc1C(F)(F)F)c1cc(-c2ccccc2O)on1 returned aSyn 5UTR act -141*.
Screening O=c1cc(/C=C/c2c(F)cccc2Cl)[nH]c2ccccc12 returned aSyn 5UTR act -102*.
CCSc1nnc(NC(=O)c2ccccn2)s1 was read as aSyn 5UTR act 67.
For CN(C)c1ccc(N=Cc2nc(-c3ccccc3)oc2OC(=O)c2ccccc2)cc1 the results were aSyn 5UTR act -115*.
For O=C(CSc1nnc(C2CCCCC2)o1)Nc1ccccc1Cl the results were aSyn 5UTR act -138*.
`CCC(=O)Nc1cccc(-c2ccc(N3CCN(C)CC3)nn2)c1` gave aSyn 5UTR act -73*.
COc1ccc(CNC(=O)C2COc3ccccc3O2)cc1 (stereo not given) was read as aSyn 5UTR act -62*.
CCCOC(=O)c1ccc(-c2ccc(C=O)o2)cc1 was read as aSyn 5UTR act -97*.
For CCc1nnc(NC(=O)c2csc3c2CCC(C)C3)s1 (stereo not given) the results were aSyn 5UTR act -67*.
`O=C1/C(=C/N(C(=O)c2ccco2)c2ccc(Cl)cc2)Sc2ccccc21` gave aSyn 5UTR act -184*.
`O=C1C(N2CCOCC2)=C(n2nnc3ccccc32)C(=O)c2ccccc21` gave aSyn 5UTR act 44.
For O=C(NCc1ccccc1)c1cccc(COc2cc(Cl)ccc2Cl)c1 the results were aSyn 5UTR act -143*.
Screening CC(=O)NCCC1CCCCN1C(=O)c1cc(COc2cc(C)ccc2C)on1 (stereo not given) returned aSyn 5UTR act -144*.
Screening S=C(c1ccc(-c2ccc(Cl)c(Cl)c2)o1)N1CCOCC1 returned aSyn 5UTR act -155*.
Cc1nc(-c2ccc(C(=O)Nc3ccc(F)cc3)cc2)cs1 was read as aSyn 5UTR act -109*.
Screening CC1Cc2ccccc2N1C(=O)c1ccc(Br)o1 (stereo not given) returned aSyn 5UTR act -129*.
O=C1OC(c2ccc(Br)cc2)=N/C1=C\N1CCCCC1 was read as aSyn 5UTR act -95*.
For CSc1nc(N(C)NC(=O)c2ccc(Cl)cc2)c2ccccc2n1 the results were aSyn 5UTR act 93.
For Cc1[nH]n(-c2ccccc2)c(=O)c1N=Nc1ccccc1O the results were aSyn 5UTR act 50.
`c1cncc(CSc2ccc(-c3cccs3)nn2)c1` gave aSyn 5UTR act -110*.
For COc1ccc(-c2cc3cc(OC)c(OC)cc3c(C)n2)cc1 the results were aSyn 5UTR act -105*.
For O=c1oc2ccccc2n1CCCOc1ccccc1 the results were aSyn 5UTR act -73*.
`COc1ccc(-c2cc(C(=O)NCc3cccnc3)no2)cc1` gave aSyn 5UTR act -117*.
Cc1c(Cl)cccc1N/C(SCC(=O)N1CCCCCC1)=C(/C#N)c1nc2ccccc2s1 was read as aSyn 5UTR act -66*.
N#Cc1ccccc1/C=N/Nc1nc(-c2ccccc2)c2cc(Cl)ccc2n1 was read as aSyn 5UTR act -95*.
`CCOC(=O)CCn1nc(-c2ccc(Cl)cc2)cc1N` gave aSyn 5UTR act -129*.
Screening COc1ccc(NC(=O)Nc2ccccc2F)cc1Cl returned aSyn 5UTR act -184*.
For COc1ccc(-n2nc(C(=O)NCC(=O)N3CCN(c4ccccc4)CC3)c3ccccc3c2=O)c(OC)c1 the results were aSyn 5UTR act -78*.
`C/C(=N/NC(=O)c1ccc(C)s1)c1cccc(NC(=O)COc2ccc(Cl)cc2C)c1` gave aSyn 5UTR act -73*.
`Oc1ccc(/C=N/N2CCCCC2)c(O)c1` gave aSyn 5UTR act -93*.
Screening COc1ccc(-c2cc(C(=O)Nc3ccc(C)c(N)c3)c3ccccc3n2)cc1 returned aSyn 5UTR act -82*.
Screening CC(=O)c1cccc(NC(=S)NC(=O)c2cccc(C)c2)c1 returned aSyn 5UTR act -145*.
For C/C(=N\NC(=O)c1cc2ccccc2cc1O)c1ccccn1 the results were aSyn 5UTR act 88.
Screening c1ccc2c(c1)oc1c(NCC3CCCO3)ncnc12 (stereo not given) returned aSyn 5UTR act -178*.
COc1cccc(C(=O)/C=C2\Sc3ccccc3N2C)c1 was read as aSyn 5UTR act -131*.
For COc1ccc(C)cc1N=Nc1ccc(O)c2ncccc12 the results were aSyn 5UTR act 68.
